According to PubChem BioAssay AID778 (Sanford-Burnham Center for Chemical Genomics, 2007):
Among all 96,000 compounds or so, about 20,000 (21%) were called active.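 The calls were made as follows: active = CYP2C19 inhibition above a set limit at 5 µM in the primary screen (cut at about 50% in these data); inactive = the rest.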 Only a sample is shown.

target: Cytochrome P450 2C19 (Homo sapiens) (UniProt P33261); test: blockers of cytochrome P450 2C19 activity – biochemical, luminescence, ADME assay, primary screen (AID 778); settings: CYP2C19 Supersomes, luciferin-H EGE luminescence, 30 min; at 5 µM; hits give high values;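 also: plate controls were negative control wells for no effect and 2.5 mM tranylcypromine positive control for full effect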
Sequence (P33261 whole entry, looked up): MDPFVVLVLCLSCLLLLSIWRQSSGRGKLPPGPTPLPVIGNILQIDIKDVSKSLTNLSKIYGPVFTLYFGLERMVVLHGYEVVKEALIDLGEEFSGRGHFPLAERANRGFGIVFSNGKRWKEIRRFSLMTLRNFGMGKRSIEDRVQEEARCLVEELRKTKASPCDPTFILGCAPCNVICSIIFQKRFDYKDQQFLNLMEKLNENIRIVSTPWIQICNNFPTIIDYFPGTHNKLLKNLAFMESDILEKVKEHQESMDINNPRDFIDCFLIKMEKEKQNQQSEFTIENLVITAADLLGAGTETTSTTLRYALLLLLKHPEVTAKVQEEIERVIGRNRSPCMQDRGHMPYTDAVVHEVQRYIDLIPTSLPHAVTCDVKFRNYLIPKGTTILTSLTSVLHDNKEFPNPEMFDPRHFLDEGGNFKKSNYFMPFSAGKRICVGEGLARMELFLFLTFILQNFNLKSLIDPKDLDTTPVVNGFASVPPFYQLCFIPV

inhibition, inactive:
CCOC(=O)N1CCN(c2c(NCCCN3CCCC(C)C3)c(=O)c2=O)CC1 (stereo unspecified) 4.3%, O=S(=O)(NCc1ccccn1)c1ccc(F)cc1 40.5%, O=C(NNC(=O)c1cccnc1)Nc1ccccc1 -10.3%, Cc1ccc(CS(=O)(=O)CCC(=O)NC2CC2)cc1 9.7%, CN(C(=O)c1ccno1)c1nnc(-c2cccnc2)s1 -0.7%, COC(=O)CCSc1cc([N+](=O)[O-])cc2c1c(C1OCCS1)nn2-c1ccccc1 (stereo unspecified) 8.6%, CC(=O)c1sc(NC(=O)c2cccc3ccccc23)nc1C -21.9%, O=C(NC1CCCCC1)C1CC(=O)N(CCc2ccccc2)C1 (stereo unspecified) -5.3%, CCOC(=O)N1CCN(CC(=O)Nc2cc(C)nn2-c2nc3ccccc3s2)CC1 39.8%, CCC1(CC)Cc2ccccc2-c2nc3ccccc3c(=O)n21 13.4%, CCCCN1C(=O)CC(N2CCOCC2)C1=O (stereo unspecified) -0.3%, CCN1C(=O)/C(=C2\SC(N3CCCCC3)=NC2=O)c2ccccc21 19.9%, Cc1cccc(C(=O)Nc2ccc(C(=O)/C=C/c3cccs3)cc2)c1 -1.9%, Cn1cnc2c1c(=O)n(Cc1c(Cl)cccc1Cl)c(=O)n2C 49.5%, CN(C)C(=O)c1cc(Br)ccc1Cl 4%, CCOC(=O)Cn1c(CN(Cc2ccccc2)Cc2ccccc2)nc2c1c(=O)[nH]c(=O)n2C 16.4%, COc1ccc2c(c1OC)C(=O)N(c1ncn[nH]1)C2 -17.6%, CCC(C)NC(=O)c1cc(Cl)ccc1OC (stereo unspecified) 22%, O=C(CN1CCOCC1)N1CCCc2c1c(=O)oc1ccc(OCc3ccccc3)cc21 29.5%, CCOc1ccc(N2C(=O)CC(N(O)c3ccccc3)C2=O)cc1 (stereo unspecified) 20.3%, CSc1nc(O)c(Cc2ccccc2)c(=O)[nH]1 26.1%, CC(=O)c1c(C)c[nH]c1C -14.8%, CCC(CC)c1nnc(NS(=O)(=O)Cc2ccccc2)s1 -10.5%, O=C(NCCc1ccccn1)c1ccc(COc2ccccc2)o1 5.8%, CCCOC(=O)CC1C(=O)NCCN1Cc1ccc(F)cc1 (stereo unspecified) 19.1%, COc1ccc(Cn2cccc(NC(=O)Nc3ccc(C#N)cc3)c2=O)cc1 5.5%, O=C(CN1CCOCC1)Nc1cc(Cl)ccc1Cl 48.8%, CCC(=O)c1c[nH]c(C(=O)NCC2CCCO2)c1 (stereo unspecified) -4.8%, CCCn1nnc2sc3c(c2c1=O)CCC(C)C3 (stereo unspecified) 28.3%, CSC1=N/C(=C\c2ccc3c(c2)OCO3)C(=O)S1 0.4%, COc1ccc(CCn2c(-c3ccco3)nc3nc4ccccc4nc32)cc1OC 16.7%, COc1ccccc1-c1nnc(SCC(=O)Nc2cc(C)on2)o1 -7.2%, N#CCSc1nc2c(c(=O)n1Cc1ccccc1)C1(CCCC1)Cc1ccccc1-2 -19%, COc1ccc2c(c1)OC(O)(C(F)(F)C(F)F)CC2=O (stereo unspecified) 47.3%, CCOC(=O)c1[nH]c2ccccc2c1N=C(C)N(CC)CC -9.4%, O=C(CCS(=O)(=O)Cc1ccccc1F)NCCCN1CCCCC1 22.6%, COc1ccc(N2C(=O)CN=C2Nc2cccc(C)c2C)cc1OC 17.1%, COc1ccc(N(CC(=O)NC(C)(C)C)C(=O)c2ccco2)cc1 -6.7%, O=C(OCN1C(=O)c2ccccc2C1=O)/C(=C\c1ccco1)NC(=O)c1ccccc1 17.6%, O=C(c1ccc(Cl)cc1)c1ccc(OCC(O)CN2CCCCC2)cc1 (stereo unspecified) 8.8%, O=c1cc(-c2ccccc2)nc(N2CCCCC2)[nH]1 14.8%, c1ccc(CSc2nnc(-c3ccco3)c(-c3ccco3)n2)cc1 44.4%, C=CCNC(=O)c1cc(-c2ccccc2O)on1 45.7%, Cc1cc2c(c(=O)n1C)C(C(C)C)C(C#N)=C(N)O2 (stereo unspecified) 3.4%, Cc1cc(Cl)ccc1N1C(=O)CC(SCCC(=O)O)C1=O (stereo unspecified) 7.1%, CCCN1Cc2cccc(C(=O)Nc3ccc(S(=O)(=O)N4CCCCCC4)cc3)c2C1=O 18.8%, CCOC(=O)CSc1nnc(CNC(=O)c2ccco2)n1-c1ccc(F)cc1 -4.9%, CC(=O)c1ccc(Cc2ncc(C(F)(F)F)cc2Cl)s1 16.5%, COc1cccc(N2C(=O)C3CCCN3C2c2ccc(F)cc2)c1 (stereo unspecified) -0.1%, Cc1cc(NC(=O)CSc2nnc(-c3ccc(Cl)s3)o2)no1 32.4%, O=C(O)c1ccc(COCC(F)(F)F)cc1 -5.4%, O=C(CCN1C(=O)c2ccccc2C1=O)NCCN1CCOCC1 -17.4%, CCn1c(SCC(=O)Nc2cccc(F)c2)nnc1-c1cc2cc(Br)ccc2o1 7.3%, Cc1cc(C)n2nc(C(=O)NC(C)(C)C)nc2n1 -2.8%, O=C(Cn1nc(Cc2cccnc2)c2ccccc2c1=O)NCC1COc2ccccc2O1 (stereo unspecified) 36.1%, O=C(O)c1cnn2c(C(F)(F)F)cc(-c3ccccc3)nc12 20.2%, Cc1ccoc1C(=O)Nc1cccc(Oc2ccccc2)c1 5.3%, CC(C)C(=O)Nc1nnc(Sc2ccc(N(C)C)cc2)s1 47.8%, CCCc1nc(N2CCN(C)CC2)c2sc(=S)n(-c3ccccc3)c2n1 4.4%, CCCN1CC=C2C(C#N)=C(N)C(C#N)(C#N)C(c3cc(OC)ccc3OC)C2C1 (stereo unspecified) 16.6%, COC(=O)C1=C(C)NC(=O)NC1/C=C/c1ccccc1 (stereo unspecified) 9.6%, CCOC(=O)N1CCC(NC(=O)Cc2cn(C)c3ccccc23)CC1 -8.8%, CC1(C)Oc2ccc(C(=O)N3CCOCC3)cc2N(CC(=O)Nc2ccccc2)C1=O 30.3%, Cc1cnc(NC(=O)CSc2nnc(C)s2)s1 19.7%, O=C1Nc2ccc(Br)cc2/C1=N/N=C/C1=C(N2CCOCC2)C(=C\c2ccccc2)/CC1 -1.8%, COc1ccc(C2CC(=O)n3c(nc4ccccc43)S2)cc1OC (stereo unspecified) 11.9%, C/C(=N\NS(=O)(=O)c1cccc([N+](=O)[O-])c1)c1cc2ccccc2o1 8.6%, CCOC(=O)CCCNC(=O)CN1C(=O)NC(CCc2ccccc2)C1=O (stereo unspecified) -2.6%, CCOC(=O)c1cc(NC(=O)c2cccnc2)cc(C(=O)OCC)c1 22.9%, Cc1c(C(=O)NCc2ccccc2)cnn1-c1ccccc1 11.5%, NC(=O)COc1ccc(/C=N/NC(=O)C2CCCN2S(=O)(=O)c2ccc(Cl)cc2)cc1 (stereo unspecified) 19.2%, CCCc1cc(=O)[nH]c(SCC(=O)c2cc(C)n(CCC)c2C)n1 29.3%, Cc1ccc(OCC(=O)Nc2ccc(-c3nc4ncccc4o3)cc2)cc1 3.2%, COc1ccc(Nc2nc(Cl)nc(NCc3ccco3)n2)cc1 4%, COc1ccc(NC(=O)C2CCCN(S(=O)(=O)c3cccc4cccnc34)C2)cc1 (stereo unspecified) 17.5%

inhibition, active:
Cc1ccc(-n2nc3c(c2NC(=O)CCC2CCCCC2)CS(=O)C3)cc1 (stereo unspecified) 80.4%, COC(=O)c1ccccc1NC(=O)C1CCN(S(=O)(=O)c2cc(OC)ccc2OC)CC1 93.5%, CSc1ccc(S(=O)(=O)NCc2ccc(Cl)cc2)cc1 78.2%, COc1ccccc1NC(=O)CSc1nc2sc(C)c(C)c2c(=O)n1Cc1ccco1 92.9%, CC(C)n1c(C(O)c2ccccc2)nc2ccccc21 (stereo unspecified) 67.7%, CN(C)c1ccc(CNC2C3CC4CC(C3)CC2C4)cc1 (stereo unspecified) 75.5%, Cc1ccc(C(=O)NCCNS(=O)(=O)c2ccccc2)cc1 81.4%, Cc1ccc(S(=O)(=O)c2nc(NCCCn3ccnc3)sc2Cl)cc1 99.4%, COc1ccc(/C(N)=N/OC(=O)Oc2ccccc2)cc1 58.6%, CCOC(=O)C1(S(=O)(=O)c2ccccc2)CCN(Cc2ccccc2)CC1 51.8%, Cc1nc2ccccc2c(=O)n1CCCn1ccnc1 50.8%, Cc1ccc(CC2CC(=O)N(c3ccc4c(c3)OCCO4)C2=O)cc1 (stereo unspecified) 62.6%, O=C(Cc1ncc(C(F)(F)F)cc1Cl)Nc1cccc(Br)c1 55.7%, Cc1ccccc1-c1nc(CS(=O)(=O)CC(=O)N2CCc3ccccc3C2)c(C)o1 69.4%, COc1ccccc1N(C(=O)Cn1nnc2ccccc21)C(C(=O)NCc1ccco1)c1ccc(C)o1 (stereo unspecified) 68%, O=C(Nc1ccn(Cc2ccc(F)cc2)n1)c1ccncc1 97.8%, Cc1cc(C)c(S(=O)(=O)NCCCN2CCOCC2)cc1Br 53.9%, Cc1noc(C)c1CSc1nc2cc(S(=O)(=O)N3CCOCC3)ccc2o1 63.9%, O=C(Nc1cnn(Cc2ccc(Cl)cc2)c1)C1CCCC1 84.8%, Cc1nc2nc3c(cn2n1)C(=O)CC(c1ccccc1)C3 (stereo unspecified) 99.6%, Cc1nc(CNS(=O)(=O)c2ccc(Oc3ccccc3)cc2)cs1 73.1%
